From PubChem BioAssay AID1460 (National Center for Advancing Translational Sciences (NCATS), 2008)
Where “and” joins values, the source holds several entries; their conditions need not be identical. Identical values can stand only once. Screen size: about 270,000 compounds; about 5,800 (2.1%) were called active. Where a call stands in place of a potency, no number is given. Inconclusive results (about 16%) are left out. The call rests on the fitted dose curve; in most records, active means well fitted inhibition curve with a large enough effect; inconclusive means small, poorly fitted or top-dose-only effect; inactive means flat fitted curve, though single readings scatter. Many of the other results were omitted from the sample, so actives are more common in it than they were.

biological target: Microtubule-associated protein tau (Homo sapiens) (UniProt P10636); assay: qHTS for Inhibitors of Tau Fibril Formation, Thioflavin T Binding; conditions: recombinant tau K18 P301L (four-repeat tau fragment), heparin-induced fibrillization, ThT fluorescence; series mostly up to 57.4 µM; further: nearly all actives have a fitted effect of over 55% in size
Sequence (P10636 561-689 P618L limits assumed): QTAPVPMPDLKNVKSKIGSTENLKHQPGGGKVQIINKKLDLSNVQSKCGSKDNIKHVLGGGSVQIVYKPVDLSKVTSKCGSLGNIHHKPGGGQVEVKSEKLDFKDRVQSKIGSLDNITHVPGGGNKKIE
Text: NIH Molecular Libraries Probe Production Network [MLPCN]
NIH Chemical Genomics Center [NCGC]
Assay Provider: Carlo Ballatore, University of Pennsylvania
The microtubule-associated protein tau is an abundant protein in the axons of neurons that stabilizes microtubules. With its ability to modulate microtubule dynamics, tau contributes directly or indirectly, to key structural and regulatory cellular functions. Particularly important is the influence tau exerts on axonal transport, which allows signaling molecules, trophic factors and other essential cellular constituents to travel along the axons. Under pathological conditions, tau becomes sequestered into insoluble aggregates called neurofibrillary tangles. This phenomenon is believed to have pathological consequences by promoting axonal transport deficits that ultimately lead to synaptic dysfunction and neuronal loss. To identify inhibitors of tau aggregation, a heparin-induced tau fibril formation assay was used that employed a recombinantly expressed fragment of tau, K18 (Q242-E372), bearing a P301L mutation (Gustke et al. 1994; Hong et al. 1998). This assay monitors tau fibrillization by Thioflavin T (ThT) fluorescence.
Gustke, N., B. Trinczek, et al. (1994). "Domains of tau protein and interactions with microtubules." Biochemistry 33(32): 9511-22.
Hong, M., V. Zhukareva, et al. (1998).
Li, W. and V. M. Lee (2006).
von Bergen, M., S. Barghorn, et al. (2001). "Mutations of tau protein in frontotemporal dementia promote aggregation of paired helical filaments by enhancing local beta-structure." J Biol Chem 276(51): 48165-74.
NCGC Assay Protocol Summary:
For screening, 2 uL/well human K18 P301L (15 uM unlabeled and 0.24 uM Alexa 594-labeled tau, final concentrations) in reagent buffer (100 mM sodium acetate pH 7) was dispensed into black solid 1536-well plates (Grenier) using a solenoid-based dispenser. Following transfer of 23 nL compound or DMSO vehicle by a pin tool, 2 uL/well heparin (20 uM final concentration) in reagent buffer was added and the plate centrifuged 15 s at 1000 RPM. Plates were incubated 6 hr at 37 C and then 1 uL/well ThT (30 uM final concentration) was added. After a 1 hr ambient incubation, the plates were read by an Envision (Perkin Elmer) to monitor ThT fluorescence (450/8 nm excitation and 510/23 nm emission).
Keywords: NIH Roadmap, MLPCN, MLI, MLSMR, NCGC, qHTS, tau, tauopathies, Alzheimer's disease, fibril, neurodegeneration, aggregation
Potency means the concentration at half of the fitted maximal effect.

| SMILES | Potency |
| --- | --- |
| CCCCCCCCc1[se]c2ccccc2c1Br | inactive |
| CCCCC/C=C\C/C=C\C/C=C\C=C\[C@H](CCCC(=O)O)OO | inactive |
| CC1=CC(=O)C2=C(C)C[C@H](O)[C@H]3[C@H](C)C(=O)O[C@@H]3C12 (stereo not given in full) | inactive |
| COC(=O)c1ccc2[se]c(CC3CCCCC3)c(I)c2c1 | inactive |
| Cc1nn(Cc2ccccc2Cl)c(Cl)c1C(=O)OC(C(=O)NC(N)=O)C(C)C (stereo not given) | inactive |
| COC1CC(OC2CC[C@@]3(C=O)C4CC[C@]5(C)C(C6=CC(=O)OC6)CC[C@@]5(O)C4CC[C@]3(O)C2)OC(C)C1O (stereo not given in full) | inactive |
| CCCN(C/C=C/I)C1CCc2ccc(O)cc2C1 (stereo not given) | inactive |
| N[C@@H](Cc1c[nH]c2ccccc12)c1nnc(SCc2c(F)cccc2Cl)o1 | inactive |
| O=c1oc2ccccc2c(O)c1C(c1ccccc1O)c1c(O)c2ccccc2oc1=O | inactive |
| COc1cc(OC)cc(C2(C#N)CCN(C)CC2)c1 | inactive |
| Cc1cccc2c3c(ccc12)C1=C(C(=O)C3=O)C(C)CO1 (stereo not given) | 7.94 µM (active) |
| C1CC[C@H]([C@@]23C[C@H](C[C@H]4CCCN[C@H]42)[C@@H]2CCCCN2C3)NC1 | inactive |
| Cc1ccc(Cn2c(C)c3cnn(CC(=O)N4CCC5(CC4)OCCO5)c(=O)c3c2C)cc1 | inactive |
| CC(C)Oc1cccc(C(=O)C2CCCN(C3CCOCC3)C2)c1 (stereo not given) | inactive |
| COc1cccc(N2C(=O)NC(=O)/C(=C\c3ccc([N+](=O)[O-])s3)C2=O)c1 | 14.1 µM (active) |
| Cc1ccc(NC(=O)N(Cc2ccc3c(c2)OCO3)C2CCN(Cc3ccccc3)CC2)cc1F | inactive |
| CC[N+](C)(CC)CCC[n+]1c(-c2ccccc2)c2cc(N)ccc2c2ccc(N)cc21 | 1.26 µM (active) |
| CCOC(=O)C1(CCc2ccccc2)CCN(Cc2ccco2)CC1 | inactive |
| CC1=CC(=Cc2sc3ccccc3[n+]2C)C=C(C)O1 | 15.8 µM (active) |
| O=C1NC(=O)C(CCc2ccccn2)(Cc2cccc(Cl)c2Cl)C(=O)N1c1ccc(Br)cc1 (stereo not given) | inactive |
| CCOCCc1c(O)[nH]c(=S)[nH]c1=O | inactive |
| c1ccc(C2NCc3ccccc3-n3cccc32)cc1 (stereo not given) | inactive |

| SMILES | Potency |
| --- | --- |
| CCN(CC)c1ccc([N+](=O)[O-])c2cccnc12 | 11.2 µM (active) |
| C=CCN1CCC2(C)c3cc(O)ccc3CC1[C@@H]2C (stereo not given in full) | inactive |
| N[C@H](C(=O)O)c1cc(=O)[nH]o1 | inactive |
| CC1(C)Cc2c(C#N)c(N3CCNCC3)nc(-c3ccco3)c2CS1 | inactive |
| Cc1nc2ccccn2c1P(=S)(N1CCCCC1)N1CCCCC1 | inactive |
| Cc1ccc2c(c1)=C/C(=C\c1c(O)[nH]c(=O)[nH]c1=O)C(=O)N=2 | inactive |
| c1ccc2sc(SNC3CCCCC3)nc2c1 | inactive |
| CCC(=NCc1ccco1)c1c(O)n(Cc2ccccc2)c(=O)[nH]c1=O | inactive |
| CCCCCCCCCCCCn1ccc(=N)cc1 | inactive |
| CC(=O)c1c(O)c(C)c(O)c(Cc2c(O)c3c(c(C(=O)/C=C/c4ccccc4)c2O)OC(C)(C)C=C3)c1O | 15.8 µM (active) and 17.8 µM (active) and 12.6 µM (active) |
| COc1ccccc1-c1[se]c2ccccc2c1I | inactive |
| C[N+]1(C)CCOC(O)(c2ccc(-c3ccc(C4(O)C[N+](C)(C)CCO4)cc3)cc2)C1 (stereo not given) | inactive |
| O=C(OCC1O[C@@H](OC(=O)c2cc(O)c(O)c(O)c2)[C@@H](OC(=O)c2cc(O)c(O)c(O)c2)[C@@H](OC(=O)c2cc(O)c(O)c(O)c2)[C@@H]1OC(=O)c1cc(O)c(O)c(O)c1)c1cc(O)c(O)c(O)c1 (stereo not given in full) | 11.2 µM (active) |
| CCOC(=O)C(O)(c1ccc(NC(=O)c2ccco2)c(OC)c1)C(F)(F)F (stereo not given) | inactive |
| Cc1nnc(NC(=O)c2cccn(Cc3cccc(F)c3)c2=O)s1 | inactive |
| c1cc2c(cc1CCNC1CCCCCC1)OCO2 | inactive |
| O=C(COc1ccc2ccccc2c1)N1CCN(Cc2ccncc2)CC1 | inactive |
| O=C(NC(c1ccc(Cl)cc1)P(=O)(Oc1ccccc1)Oc1ccccc1)OCc1ccccc1 (stereo not given) | inactive |
| N#CC(C#N)=Cc1cc(O)c(O)c([N+](=O)[O-])c1 | 10 µM (active) and 17.8 µM (active) |
| CN1C2CC3CC1C(O3)C2O (stereo not given) | inactive |
| Cc1cccc(N2C(=O)NC(=O)/C(=C\c3cnn(-c4ccccc4)c3)C2=O)c1 | inactive |
| CC(C)(C)c1ccc(CN2C(=O)CN=C(c3ccccc3)c3ccccc32)cc1 | inactive |

| SMILES | Potency |
| --- | --- |
| COc1ccc2[nH]cc(CCNCc3ccc(Br)cc3)c2c1 | inactive |
| CN1CCN(Cc2ccc(OC(F)(F)F)cc2)CC1 | inactive |
| CN(C)CC1CCCCC1OC(=O)c1ccc(Cl)c(Cl)c1 (stereo not given) | inactive |
| CN(C)c1nc(N(C)C)nc(N(C#N)CCCl)n1 | inactive |
| CCC(C)n1c(O)c(/C=N/Nc2nc3c(c(=O)n(C)c(=O)n3C)n2C)c(=O)[nH]c1=S (stereo not given) | 11.2 µM (active) |
| Cc1ccc(-n2c(/C=C/c3cccc(C(F)(F)F)c3)nc3ccccc3c2=O)cc1 | inactive |
| Cc1ccc(Cn2nnnc2CN2CCC(n3nnc4ccccc43)CC2)cc1 | inactive |
| CCC1(C)CC(CCNCc2ccc(N(C)C)cc2)(c2ccc(F)cc2)CCO1 (stereo not given) | inactive |
| Cn1c(O)c(C=Nc2ccc3c(c2)CCC3)c(=O)n(C)c1=O | inactive |
| CCN1CC2C3CCC(C)(O3)C2C1 (stereo not given) | inactive |
| C[C@@]12CCC3C(CC[C@@H]4CC(O)CC[C@@]34C)C1CCC2O (stereo not given in full) | inactive |
| CC[C@]1(O)C(=O)OCc2c1cc1n(c2=O)Cc2cc3ccccc3nc2-1 | inactive |
| CC/C(=N\NC(=O)c1ccccc1O)c1c(O)n(Cc2ccccc2)c(=O)[nH]c1=O | 22.4 µM (active) |
| CCN(CC)CCOC(=O)c1cc2cc(COC)ccc2o1 | inactive |
| CC[C@@H]1CN2CC[C@@H]1C[C@H]2[C@H](O)c1ccnc2ccc(OC)cc12 | inactive |
| CC(=O)Oc1ccccc1C(=O)Nc1ncc([N+](=O)[O-])s1 | 11.2 µM (active) |
| COc1cccc(-c2nc3ccc(N4CCN(C)CC4)cc3[nH]2)c1 | inactive |
| CCCCC(=O)N/N=C/c1c(O)n(CC)c(=S)n(CC)c1=O | inactive |
| CCCCC/C=C\C/C=C\C/C=C\C/C=C\CCCCCC(=O)NCCO | inactive |
| Cc1ccc(CN2CCCC(C(=O)c3ccc4c(c3)OCO4)C2)cc1C (stereo not given) | inactive |
| CCC(=NCCc1ccccc1)c1c(O)n(C2CCCCC2)c(=O)[nH]c1=O | inactive |
| CO[C@@H]1C[C@@H](C[C@H]2CC[C@H](C)[C@@H]([C@@H](C)C(=O)O)O2)O[C@]2(O[C@](C)([C@H]3CC[C@@](C)(C4OC([C@H]5O[C@@](O)(CO)[C@H](C)C[C@@H]5C)C[C@@H]4C)O3)C[C@H]2C)[C@@H]1C (stereo not given in full) | inactive |

| SMILES | Potency |
| --- | --- |
| O=C(O)C1C2CCC(O2)C1C(=O)O (stereo not given) | inactive |
| O=C(OCCN1CCOCC1)C1(c2ccccc2)CCCC1 | inactive |
| C=CCN1CCC23c4c5ccc(O)c4O[C@H]2C(=O)CC[C@@]3(O)C1C5 (stereo not given in full) | inactive |
| O=C1NC(=O)N(c2ccccc2)C(=O)/C1=C/c1ccc([N+](=O)[O-])s1 | 14.1 µM (active) |
| CN1[C@@H]2CC[C@H]1CC(OC(=O)c1cc(Cl)cc(Cl)c1)C2 (stereo not given in full) | inactive |
| N#Cc1c(Cl)c(Cl)c(Cl)c(C#N)c1Cl | 2.24 µM (active) |
| COc1ccccc1N=C1SCCCN1C | inactive |
| CC1=C(C(=O)Nc2ccccc2)SCCO1 | inactive |
| C=CCSSCC=C | inactive |
| COc1ccccc1N=Nc1c(O)[nH]c(=S)[nH]c1=O | 12.6 µM (active) |
| COc1c(O)ccc2c1-c1c3c(cc4c1C(C2)N(C)CC4)OCO3 (stereo not given) | inactive |
| CN(C)[C@@H]1C(=O)C(C(N)=O)=C(O)[C@@]2(O)C(=O)C3=C(O)c4c(O)cccc4[C@@](C)(O)C3CC12 (stereo not given in full) | inactive |
| O=C(c1cc2nc(-c3ccccc3)cc(-c3ccccc3)n2n1)N1CCC2(CC1)OCCO2 | inactive |
| CCOc1cccc(=NC2CCCCC2)c2c(C)[nH]c(C)c12 | 8.91 µM (active) |
| NCCc1c[nH]c2ccc(O)cc12 | inactive |
| CCCCN1C2CCC1CC(OC(c1ccc(F)cc1)c1ccc(F)cc1)C2 (stereo not given) | inactive |
| COC(=O)N(c1ccc(OC)cc1)P1(=S)OCCC(C)O1 (stereo not given) | 28.2 µM (active) |
| CC(=O)c1c(O)c(C)c(O)c(Cc2c(O)c3c(c(C(=O)/C=C\c4ccccc4)c2O)OC(C)(C)C=C3)c1O | 15.8 µM (active) |
| Cc1ncsc1CCCl | inactive |
